We go through 42 sequences from publication PMC7819943, “Rice protein-binding microarrays: a tool to detect cis-acting elements near promoter regions in rice”.

Whole data set: some 68,000 sequences, median “fluorescence intensity (a.u.)” near 9,100, cut for the highest 2% near 16,000. The sample holds the highest values, similar sequences and a random draw of the others, so the mix is not that of the screen.

Chain of OsWRKY34 (Q0JBA9 entry or part of it): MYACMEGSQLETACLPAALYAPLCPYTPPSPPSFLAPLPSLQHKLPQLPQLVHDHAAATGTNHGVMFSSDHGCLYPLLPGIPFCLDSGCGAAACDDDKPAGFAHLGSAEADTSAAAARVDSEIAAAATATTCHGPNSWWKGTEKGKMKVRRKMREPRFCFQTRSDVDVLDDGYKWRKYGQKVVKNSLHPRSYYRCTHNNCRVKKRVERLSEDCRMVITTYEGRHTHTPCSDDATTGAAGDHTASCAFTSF

The assay addresses OsWRKY34 (Oryza sativa, UniProt Q0JBA9 1-250). The assay can be described thus: protein-binding microarray (RPBM); PBS, 2% BSA, 51.3 ng/ul salmon testes DNA, 50 uM zinc acetate, 200 nM TF, 25 C, 1 h; high values mean tight binding. To be noted: protein: recombinant; tags: N-terminal polyhistidine and DsRed monomer fusion (pET32a); label: CyDye5-dUTP incorporated in the synthesized complementary strand; 3' TTTTT single-stranded linker to array surface; dsDNA, one strand shown. Summed up: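 Polyhistidine-tagged DsRed fusions of transcription factors, joined at the N-terminus, were expressed in E. coli BL21-CodonPlus and isolated on Ni–NTA. They were incubated at 200 nM for 1 h at 25 °C on a custom Agilent array, double-stranded and BSA-blocked, in PBS with 2% BSA, salmon testes DNA and 50 µM zinc acetate. The binding signal is per-feature fluorescence intensity (arbitrary units) read on an Axon 4000B scanner after washing.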
Turning to “ATTTAGAGTTGACTTTGGTTTATTTTTCATTGAAGTTTATCGGAGTCACCTAGTGCAG”, the binding signal is 9450 fluorescence intensity (a.u.).
Next, “AACCATCATGACCGGCTACCACTAAGCTGCGCCTGTCTACCGGAGTCACCTAGTGCAG”: 8700 fluorescence intensity (a.u.).
With “ATTGTCTTGGCTGCTGTCTTTATAGTATTCACTCATCTGCCGGAGTCACCTAGTGCAG”, the binding signal is 18500 fluorescence intensity (a.u.).
For “GACCGACTACTCCTACAAACATTACTCAAGTCATTGCAAACGGAGTCACCTAGTGCAG”, the binding signal was 8200 fluorescence intensity (a.u.).
Next, “TGCCTAACAATTCTTTTTATTCGCGACGTCAATATACTACCGGAGTCACCTAGTGCAG”: 9730 fluorescence intensity (a.u.); “ACACGCCCGCCCGCCGCCTCCACCGTCTCCGCTCGCCGCGCGGAGTCACCTAGTGCAG”: 10500 fluorescence intensity (a.u.).
Take “CTCGCCGCGTGCTCCTTTACTGCTCTCTGCTCGCGCAGGACGGAGTCACCTAGTGCAG”: the binding signal was 9230 fluorescence intensity (a.u.).
Turning to “CCATATCGTTTTGACGTTTTTAGTGTAGGTCAATTTATAGCGGAGTCACCTAGTGCAG”, the binding signal was 8170 fluorescence intensity (a.u.).
On to “CATAGTCGTCTTCCTCGATCAATCCGCTCCGCTCCGTCTTCGGAGTCACCTAGTGCAG”, for which the binding signal was 8440 fluorescence intensity (a.u.).
Next, “AGGAGCCAGACTTAGTTGGTGTAAGCCATTTACTAGTTGACGGAGTCACCTAGTGCAG”: 22800 fluorescence intensity (a.u.); “TGCAGATTTGGTTTTTCTTTTTTTTCGCACGTTCTCTTTCCGGAGTCACCTAGTGCAG”: 15700 fluorescence intensity (a.u.).
For the sequence “GGTCTGGTTCTTCTTGATGCGAGGCTAGCTGACGTTTTTTCGGAGTCACCTAGTGCAG”, the binding signal is 17200 fluorescence intensity (a.u.).
“TGTCTGGTCAACGCACAATTTCGGTCAGTAACTCCCTGGCCGGAGTCACCTAGTGCAG”: the binding signal is 9770 fluorescence intensity (a.u.).
On to “CCATCCCGCCGCCACCGCCGCCGCCGCCGCCTCATCCTCCCGGAGTCACCTAGTGCAG”, for which the binding signal is 9300 fluorescence intensity (a.u.).
As to “ACAACACGCCGCCTCGCCTGCCCATCCCGTCCAACCCACGCGGAGTCACCTAGTGCAG”, the binding signal is 9200 fluorescence intensity (a.u.).
Regarding “AACGGTCAAACATGTGCTAAAAAGTCAACGGTGTCAAATACGGAGTCACCTAGTGCAG”, the binding signal is 18600 fluorescence intensity (a.u.).
Regarding “TACTCAATGTCTAATGGGGTGTTTGGATGGGACTAATTTTCGGAGTCACCTAGTGCAG”, the binding signal was 13000 fluorescence intensity (a.u.).
Next, “TAGGGGTGGGCATTCGGTCTAACTGAAAATTTCGGTCTCGCGGAGTCACCTAGTGCAG”: 13500 fluorescence intensity (a.u.); “TGTGGGTGGGGTTATTTTTTCTTCGTTTTCCTATTTACGACGGAGTCACCTAGTGCAG”: 15700 fluorescence intensity (a.u.); “TAGGTCTGCTTCAGAGATGGGGTTAGGGTTAGATTTGTTCCGGAGTCACCTAGTGCAG”: 14000 fluorescence intensity (a.u.).
Under “AGCGAGCGACGGGCGGGGCGGAGCGGGGCGGGGCTGCATTCGGAGTCACCTAGTGCAG” stands 16700 fluorescence intensity (a.u.); under “CCGCATTTTAATGTATGACGTCATTGACTTTTCGATCAACCGGAGTCACCTAGTGCAG”, 10200 fluorescence intensity (a.u.); under “CCTCTGGTCACGCATTCTACACAGAATCTCTGGTTTTCCCCGGAGTCACCTAGTGCAG”, 9500 fluorescence intensity (a.u.).
Next, “TGCTTAGTTGCCCTACAACCTTTTTACAGGCTATATTTATCGGAGTCACCTAGTGCAG”: 8110 fluorescence intensity (a.u.); “ATCTCTTTCATCCGATTACTGTGTTTTTTCTGTGGTCCAACGGAGTCACCTAGTGCAG”: 8410 fluorescence intensity (a.u.).
On to “ACTTTATTACACACATAAACTTTCAACTTTACCGTCACATCGGAGTCACCTAGTGCAG”, for which the binding signal was 9420 fluorescence intensity (a.u.).
For “TCTCTCTCTCTCTCTCTTCTCTTCTCTTTGTTTTCTTGTTCGGAGTCACCTAGTGCAG”, the binding signal is 9940 fluorescence intensity (a.u.).
As for “CACATATCGTTTAAATTTTCGACTTGACCGTTTTTCAATTCGGAGTCACCTAGTGCAG”, the binding signal is 9550 fluorescence intensity (a.u.).
In the case of “TTGACTTTTGCTTGCACTGTTTGATTACTCGTCTTATTAACGGAGTCACCTAGTGCAG”, the binding signal was 8670 fluorescence intensity (a.u.).
For “ATAACCAACATATTTAGCCTACAATTAAATATTTACTATACGGAGTCACCTAGTGCAG”, the binding signal is 8390 fluorescence intensity (a.u.).
For the sequence “GGGTTGAGATGGGAGTAGAGGGGAGTGAGGTGGAAGAAGACGGAGTCACCTAGTGCAG”, the binding signal is 8360 fluorescence intensity (a.u.).
Regarding “ACTCCTACAGTAGTGACTTGAGTAGCGCTTCTTTTTTCCACGGAGTCACCTAGTGCAG”, the binding signal was 9440 fluorescence intensity (a.u.).
Turning to “AGATTACGCCGTTAACTTTTTCTCACATGTTTGACCATTCCGGAGTCACCTAGTGCAG”, the binding signal was 11000 fluorescence intensity (a.u.).
Consider “TTTGCTGCTGCTGCTTCTAGGGTTAGGGTTTGGGGTGGGGCGGAGTCACCTAGTGCAG”, for which the binding signal was 22100 fluorescence intensity (a.u.).
On to “TCCCTCGGTCCCATCGTATATATATATACCGTATGTCCCGCGGAGTCACCTAGTGCAG”, for which the binding signal was 9470 fluorescence intensity (a.u.).
Regarding “GGGAGGGGTGGCTCGGCGGCGGTGCGGGGTGGCGGTGCTCCGGAGTCACCTAGTGCAG”, the binding signal was 18700 fluorescence intensity (a.u.).
In the case of “TGCACTAGTATGTATGACGTTGACTGTTTTTTTAAGGACGCGGAGTCACCTAGTGCAG”, the binding signal is 10200 fluorescence intensity (a.u.).
Under “TTTGATTTTGGTCAAAGTCAAACTACTCTAAGTTTGACTACGGAGTCACCTAGTGCAG” stands 13400 fluorescence intensity (a.u.); under “TCCTGTCGTATGTCTTCACCACCACACAAACAATGCTTCTCGGAGTCACCTAGTGCAG”, 9550 fluorescence intensity (a.u.).
Take “CTCTCCTCTCATCTCATCTCATCTCCAAGGCTGGTCTTTACGGAGTCACCTAGTGCAG”: the binding signal was 8320 fluorescence intensity (a.u.).
For the sequence “GACCAACCAAAACCTCCGATCACCTTGTCCCGTACTGAAACGGAGTCACCTAGTGCAG”, the binding signal is 11000 fluorescence intensity (a.u.).
For the sequence “CTCTACTTCTAATATTCCTTATTTTTTTAATTCCGAATTTCGGAGTCACCTAGTGCAG”, the binding signal is 8800 fluorescence intensity (a.u.).
